Laboratory results: the supplement of paper PMC8699584
± gives the standard deviation of the averaged measurements.

System: Molm13
Assay: cell viability relative to DMSO control (bortezomib = 0%); higher = less growth inhibition
Conditions: 10 nM; 72 h
Method in brief: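 Each plate's values were converted to percentages by linear regression, taking DMSO-treated cells as 100% and positive-control-treated cells as 0%. These plates were 384-well plates of 679 approved and investigational compounds at a single 10 nM dose, onto which acute myeloid leukemia cells were dispensed at 1000 cells per well in 50 µL for 72 h, in duplicate. Cell viability came from CellTiter-Glo luminescence on an EnVision reader.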

Compared with COC(=O)C1(OC)CC2OC1(C)n1c3ccccc3c3c4c(c5c6ccccc6n2c5c31)C(=O)N(C)C4 (stereo not drawn), CN[C@@H]1C[C@H]2O[C@@](C)([C@@H]1OC)n1c3ccccc3c3c4c(c5c6ccccc6n2c5c31)C(=O)NC4 [Staurosporine] is lower in cell viability: 115 ± 6.2% for the first, 11.9 ± 18% for the second.

Compared with COC[C@H]1OC(=O)c2coc3c2[C@@]1(C)C1=C(C3=O)[C@@H]2CCC(=O)[C@@]2(C)C[C@H]1OC(C)=O [Wortmannin], CC(=O)OC(C)(C)/C=C/C(=O)[C@](C)(O)[C@H]1[C@H](O)C[C@@]2(C)[C@@H]3CC=C4[C@H](C[C@H](O)C(=O)C4(C)C)[C@]3(C)C(=O)C[C@]12C [Cucurbitacin B] is lower in cell viability: 114 ± 9% for the first, 61.7 ± 0.99% for the second.

COc1ccc2c(c[n+](C)c3c4cc5c(cc4ccc23)OCO5)c1OC [Chelerythrine chloride] and COc1cc([C@@H]2c3cc4c(cc3[C@H](O)[C@H]3COC(=O)[C@@H]23)OCO4)cc(OC)c1OC [Picropodophyllin (PPP)] are within error of each other in cell viability: 115 ± 13% for the first, 98.4 ± 8.1% for the second.

First: C/C(O)=C(\C#N)C(=O)Nc1cc(Br)ccc1Br
Second: N#C/C(=C\c1ccc(O)c(O)c1)C(N)=S
The cell viability of the first is higher: 108 ± 6.6% for the first, 91.3 ± 7.4% for the second.

Compared with COc1ccc(N(C(=O)Oc2c(C)cccc2C)c2ccnc(Nc3ccc(N4CCN(C)CC4)cc3)n2)c(OC)c1, Cc1ccccc1-n1c(Cn2ncc3c(N)ncnc32)nc2cccc(C)c2c1=O is higher in cell viability: 94.5 ± 18% for the first, 117 ± 1.4% for the second.

Compared with O=C(O)c1nn(Cc2ccc(Cl)cc2Cl)c2ccccc12 [Lonidamine], Cc1ccccc1-n1c(Cn2cnc3c(N)ncnc32)nc2cccc(C)c2c1=O is lower in cell viability: 123 ± 1.8% for the first, 108 ± 13% for the second.

CC(=O)N[C@H]1[C@@H](O[C@@H]2O[C@H](CC(O)[C@H]3O[C@@H](n4ccc(=O)[nH]c4=O)[C@H](O)[C@@H]3O)[C@H](O)[C@H](O)[C@H]2NC(=O)/C=C/CC(C)C)O[C@H](CO)[C@@H](N)[C@@H]1O (stereo partly drawn) [Tunicamycin] and CC(C)=CCC[C@](C)(O)[C@H]1CC[C@]2(C)[C@@H]1[C@H](O)C[C@@H]1[C@@]3(C)CC[C@H](O[C@@H]4O[C@H](CO)[C@@H](O)[C@H](O)[C@H]4O)C(C)(C)[C@@H]3CC[C@]12C [Ginsenoside Rh2] are within error of each other in cell viability: 105 ± 14% for the first, 116 ± 2.1% for the second.

CC(C)(C)c1cc(C=C(C#N)C#N)cc(C(C)(C)C)c1O [Tyrphostin 9] and COc1ccc2c(c[n+](C)c3c4cc5c(cc4ccc23)OCO5)c1OC [Chelerythrine (chloride)] are within error of each other in cell viability: 96.2 ± 18% for the first, 106 ± 10% for the second.

O=c1[nH]c2ccccc2n1C1CCN(Cc2ccc(-c3[nH]c4cc5ncnc5cc4nc3-c3ccccc3)cc2)CC1 [AKT inhibitor VIII] and O=C([O-])C(Cl)Cl.[Na+] [Sodium†Dichloroacetate] are within error of each other in cell viability: 103 ± 12% for the first, 74 ± 24% for the second.
